D2 ag-1 = activates the human D2 dopamine receptor; P14416; HEK293 T-REx D2 cells, calcium flux agonist mode; activation, % at 2 µM; 340,000 compounds, 0.53% hits;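 active means activation over 3 SD above normal in the single-dose calcium agonist read, cut at about 30% in these data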; further: 0% is about no effect
Target sequence (P14416 whole entry, looked up): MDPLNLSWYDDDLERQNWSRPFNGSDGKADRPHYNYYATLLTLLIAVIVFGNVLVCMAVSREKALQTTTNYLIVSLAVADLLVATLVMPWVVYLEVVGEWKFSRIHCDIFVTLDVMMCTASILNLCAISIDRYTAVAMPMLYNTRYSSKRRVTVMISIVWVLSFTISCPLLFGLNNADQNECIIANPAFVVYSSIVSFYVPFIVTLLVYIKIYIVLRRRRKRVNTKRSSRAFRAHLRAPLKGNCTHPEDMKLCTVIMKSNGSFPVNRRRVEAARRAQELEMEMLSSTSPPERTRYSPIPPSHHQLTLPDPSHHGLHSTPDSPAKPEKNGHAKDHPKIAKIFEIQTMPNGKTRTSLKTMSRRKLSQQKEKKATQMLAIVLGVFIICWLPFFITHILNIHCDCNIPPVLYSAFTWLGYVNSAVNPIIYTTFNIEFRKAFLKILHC
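Tetracycline-induced HEK293 T-REx cells with force-coupled D2 receptor, plated overnight at 30 C, loaded with no-wash calcium dye. After a 10 s baseline, compound was pin-added and calcium flux read kinetically for 180 s; calcium rises flagged agonists.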
D2 antagonist = antagonizes the human D2 dopamine receptor; P14416; HEK293 TREx D2 cells, calcium flux, dopamine EC80; inhibition, % at 10 µM; 340,000 compounds, 2% hits; in the data active means inhibition above about 30%; inactive means below that, where a call was filed; further: 0% is about no effect
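Read-out: kinetic calcium fluorescence (1 cycle/s) in inducible HEK293 T-REx D2 cells after an EC80 dopamine addition that followed 180 s compound preincubation. Loss of the dopamine response indicates antagonism.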
D2 PAM-1 = positive allosteric modulators of human D2 dopamine receptor | P14416 | HEK293 T-REx D2, calcium flux, EC20 dopamine potentiation | potentiation, % at 10 µM | 340,000 compounds, 0.34% hits | AID 485347;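 active means potentiation over 3 SD above the plate norm, cut at about 30% in these data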; further: 0% is about no effect
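Calcium flux readout, no-wash dye, 1 read/s. Inducible HEK293 Trex D2 line, overnight 30 C. Compound alone 180 s (agonist flags), then EC20 dopamine, another 180 s to score potentiation.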
D2 ag-2 = agonists of human D2 dopamine receptor (beta-arrestin) | AID 624465 | 360,000 compounds, 0.084% hits | activation, % (no concentration beside the values) | DiscoveRx PathHunter D2 beta-arrestin, luminescence, 90 min; 100% = 57 uM dopamine signal | P14416; in the data active means activation above about 40%; inconclusive means between about 15% and that limit
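Agonist mode: compounds alone added to overnight-plated D2 PathHunter cells for 90 min at 37 C, with 57 uM final dopamine (EC100) defining full response. Beta-arrestin recruitment detected by chemiluminescent reagent, read after 1 h at ambient temperature.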
D2 PAM-2 = human D2 receptor positive allosteric modulation | P14416 | DiscoveRx D2 beta-arrestin cells, luminescence, 90 min; 100% = 57 uM dopamine signal | potentiation, % (test concentration not listed) | 360,000 compounds, 0.23% hits; in the data active means potentiation above about 50%; inconclusive means mostly about 30% to 49%
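D2 cells co-treated with compound plus 50 nM dopamine (EC20) for 90 min at 37 deg C to detect potentiation. Beta-arrestin recruitment was read as enzyme-fragment luminescence after 1 h at ambient temperature. Full response was set by 57 uM dopamine.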
* marks the source's active call; other numbers are inactive results; ? = inconclusive; · = no result given; ! = a repeat was not active. The list is not random: actives were taken first. Their share in the collection is about 2.4%.

SMILES	D2 ag-1	D2 antagonist	D2 PAM-1	D2 ag-2	D2 PAM-2
O=C(NCCc1ccccc1)c1cc(S(=O)(=O)N2CCOCC2)ccc1F	0.2	-6.2	-7.1	-0.9	-2.0
Cc1ccc(S(=O)(=O)n2cc(-c3ccccc3)c(N)n2)cc1	-1.1	4.3	-3.2	-2.1	-7.8
CCNC(=O)Nc1ccc(-n2nc(C)c(C(=O)OCC)c2C)nc1	-1.0	45.0*	1.4	1.9	-4.8
O=c1c2ccccc2[nH]c(=S)n1CCCN1CCN(C2CCCCC2)CC1	-0.4	82.3*	-24.5	2.0	-30.6
CCCn1cnc2c(c1=O)c1nc3ccccc3nc1n2CCc1ccccc1	-0.5	16.8	4.4	1.2	1.9
CCN(CC)c1ccc(NC(=O)c2cccc(OC)c2)c(C)c1	0.0	2.8	9.7	-2.8	-8.1
O=C(NC1CCN(Cc2ccccc2)CC1)c1cccc(S(=O)(=O)Nc2ccc(Br)cc2)c1	1.0	34.1*	-16.8	2.7	-31.9
[O-][n+]1onc2c3cc(-c4ccccc4)nnc3ccc21	-1.2	-23.2	3.0	7.6	52.7*
OC(CNCc1ccccc1)COCc1ccc(Cl)cc1 (centres undefined)	0.9	-12.1	12.6	-2.5	-6.9
Cc1ccc(CNC(=O)c2cc3c(=O)n4cccc(C)c4nc3s2)cc1	-0.2	·	25.7	·	·
Cc1cccc(CCN2C(Nc3ccccc3)=NC[C@@H]2CC(C)C)c1	59.5*	69.9*	-25.4	-2.3	-16.3
COc1ccccc1C(=O)NCCC(=O)NCCC12CC3CC(CC(C3)C1)C2	-0.5	-0.1	-5.7	-3.6	-7.9
Cn1c(=O)c2sccc2n2c(CCCC(=O)NCc3cccnc3)nnc12	0.1	6.5	12.1	-5.3	-4.7
O=C(NC(=S)N1CCOCC1)C12CC3CCC(CC(C3)C1)C2	1.3	14.2	4.5	-1.3	4.0
O=C(O)c1ccc2nnn(O)c2c1	-0.3	10.4	-2.0	-2.9	-3.6
Cc1cc(Nc2cccc([N+](=O)[O-])c2)n2c(nc3ccccc32)c1C#N	3.5	34.9*	8.2	-0.6	15.7
O=C(c1cc2c(s1)-c1ccccc1OC2)N1CCc2ccccc2C1	3.8	33.1*	-12.9	-2.6	-1.3
O=C(CCc1nc(-c2ccccc2)no1)NCc1ccco1	0.5	9.1	12.7	-2.1	-1.8
CCN(CC)C(=O)C1CC(c2ccc(OC)cc2)=NO1 (centres undefined)	-0.6	31.3*	8.5	-1.9	-20.0
CCn1cc(C(=O)N[C@@H](C)C(=O)OC)c(=O)c2cc3c(cc21)OCO3	0.9	44.4*	-3.9	-4.1	-2.7
Cn1c(CN2CCCCC2)nc2cc(NS(=O)(=O)c3ccc(F)cc3)ccc21	-0.3	74.4*	-19.3	-6.2	-2.9
CCc1ccccc1NC(=O)c1ccc(-c2csc(C)n2)cc1	1.1	2.4	-8.6	2.7	3.9
Cc1ccc(OC(=O)c2ccc(C)c([N+](=O)[O-])c2)cn1	1.7	-12.4	-2.0	-2.3	-10.7
O=C(CCCCCn1c(=S)[nH]c2ccc(N3CCOCC3)cc2c1=O)NCc1cccc(Cl)c1	-1.0	-0.2	38.9*	7.7	-2.6
O=C(Cn1nnc(-c2cccc(C(F)(F)F)c2)n1)N1CCOCC1	0.4	4.7	11.1	-1.3	-7.9
SMILES	D2 ag-1	D2 antagonist	D2 PAM-1	D2 ag-2	D2 PAM-2
Cc1c(C)n(C(=O)CN2CCC(C(N)=O)CC2)c2ccccc12	0.3	36.3*	-5.7	-1.7	-7.6
NC(=O)CC(NC(=O)c1ccc(Cl)cc1)C(=O)NCCc1ccc(S(N)(=O)=O)cc1 (centres undefined)	-0.4	10.5	-4.8	9.8	-4.2
COc1ccc(CCNS(=O)(=O)c2cc3c4c(c2)C(C)C(=O)N4CCC3)cc1OC (centres undefined)	-0.4	-10.7	-6.5	-3.2	-4.4
Fc1ccccc1CNc1ncnc2sccc12	0.7	-0.8	2.2	-0.9	1.3
O=C(c1cc(-c2ccc(Cl)cc2Cl)on1)N1CCN(C(=O)c2ccco2)CC1	0.8	-0.6	49.0*	-1.0	-6.8
O=C(CSCc1cccc(Br)c1)N/N=C/c1ccc2c(c1)OCO2	0.0	33.5*	-0.2	-3.5	-6.6
O=C(CCCCCn1c(=S)[nH]c2ccc(N3CCOCC3)cc2c1=O)NCc1ccccc1	-1.1	16.5	-1.2	-7.8	0.3
O=C(NC1=NCCS1)C12CC3CC(CC(C3)C1)C2	-0.3	50.1*	-8.8	3.0	-8.8
CN(C)CCCCOc1ccccc1F	0.4	-1.1	-5.9	-2.5	-12.7
Fc1ccc(CN2CCC(Cc3ccccc3)CC2)cc1F	0.5	-17.9	-15.5	-0.1	-6.1
CC1CCN(CCn2c(=S)[nH]c3ccccc3c2=O)CC1	-0.3	30.6*	-11.8	5.2	-25.1
Cc1ccc(NC(=O)c2ncn(-c3ccccc3)n2)c(Cl)c1	·	·	4.1	·	·
Nc1nc(N)c2c(ccc3nccc32)[nH]1	-0.5	-5.8	9.1	-1.4	52.2*
CCOc1cc(/C=C2\CCC/C(=C\c3cc(Cl)c(O)c(OCC)c3)C2=O)cc(Cl)c1O	3.0	2.5	-1.5	-11.7	-50.5
CN1CCC/C1=C/C=C1\SC(=S)NC1=O	50.3*	8.0	6.1	-5.9	-31.3
Cc1cccc(C)c1NC(=O)COC(=O)CNC(=O)C1CCCCC1	·	·	11.7	-1.4	10.0
Cc1cc(Br)ccc1OCCn1ccnc1	0.3	4.9	-3.2	70.5*	-10.3
O=C(COC(=O)C1=NN(c2ccccc2)C(=O)CC1)NCc1ccccc1Cl	-1.5	31.5*	-5.0	-2.9	13.4
O=C1/C(=C/c2ccncc2)SC(=S)N1Nc1ccccc1	1.1	-1.8	0.6	-3.7	-9.2
Cc1cccc(Cn2c(C(C)(C)C)cc3cccnc32)c1	-0.2	44.8*	-4.6	-5.0	-35.5
Cc1cc(NC(=S)N(CCN2CCCCC2)Cc2ccco2)ccc1Cl	-6.6	35.3*	-20.5	-0.9	-12.8
Oc1ccc(C2=NN(c3ccccc3)C(c3ccc(F)cc3)C2)cc1 (centres undefined)	0.7	32.9*	3.9	4.9	-0.5
O=C1CC(N2CCOCC2)C(=O)N1c1ccccc1Cl (centres undefined)	0.3	-11.2	56.8*	-4.7	-1.8
CS(=O)(=O)NC1CCN(Cc2ccccc2)CC1	-0.1	28.9	-6.1	-1.2	-8.5
CCOC(=O)c1ccc2c(c1)N(CC(=O)N1CCCCC1)C(=O)C(C)(C)O2	-0.6	15.3	-5.9	-1.8	-2.6
O=C(N/N=C/c1cc2c(cc1Br)OCO2)c1cc2ccccc2o1	-0.5	79.9*	-25.0	-2.7	-54.1
O=C(Nc1ccc(-c2ccco2)cc1)C1CCCN(Cc2ccco2)C1 (centres undefined)	·	·	·	1.2	-25.1

From PubChem
